According to PubChem BioAssay (Tox21):
Values joined by “and” are separate entries in the source; they are usually repeats but may differ in a detail not shown here. Identical values can stand only once. Records with an inconclusive call do not appear. Where a call stands in place of a potency, no number is given. More than one record can exist for a structure, and the calls need not agree. Active and inactive are the calls of the source. Unless noted, the call rests on the fitted dose curve.

Key:
[1] = qHTS assay to identify small molecule agonists of the vitamin D receptor (VDR) signaling pathway - cell viability counter screen (AID 743224; active means well fitted curve in the direction sought with a large enough effect in the repeat runs; an effect the other way counts as inactive or inconclusive; further: nearly all actives have a fitted effect of over 50% in size; further: potency means the concentration at half of the fitted maximal effect)
In short: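 VDR-bla cells, 4 h after plating, exposed to compounds for 16 h at 37C; viability then read in the same wells as CellTiter-Glo luminescence after 30 min at room temperature, following the bla FRET read.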

[2] = qHTS assay to identify small molecule antagonists of the vitamin D receptor (VDR) signaling pathway - cell viability counter screen (AID 743225; active means well fitted curve in the direction sought with a large enough effect in the repeat runs; an effect the other way counts as inactive or inconclusive; further: nearly all actives have a fitted effect of over 50% in size; further: potency means the concentration at half of the fitted maximal effect)
In short: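 Luminescent cell viability (CellTiter-Glo) in VDR-bla HEK 293T cells after 16 h compound exposure at 37C in the presence of 3 nM final 1-alpha,25-dihydroxy vitamin D3.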

[3] = qHTS assay to identify small molecule agonists of the NFkB signaling pathway - cell viability counter screen (AID 1159515); further: nearly all actives have a fitted effect of over 55% in size; further: potency means the concentration at half of the fitted maximal effect
In short: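 NFkB-bla ME-180 cells, 2,000/well, plated overnight at 37 C; compound added for 5 hr at 37 C. Viability read in the same wells as the bla reporter, by CellTiter-Glo luminescence after 30 min at room temperature.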

[4] = qHTS assay to identify small molecule agonists of the endoplasmic reticulum stress response signaling pathway - cell viability counter screen (AID 1159517); further: nearly all actives have a fitted effect of over 50% in size; further: potency means the concentration at half of the fitted maximal effect
In short: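 Counter-screen wells were identical to the reporter wells. Cells were plated at 1,500 per well and dosed for 5 hr, then read for luminescence 30 min after CellTiter-Glo addition.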

[5] = qHTS assay to identify small molecule antagonists of the retinoid-related orphan receptor gamma (ROR-gamma) signaling pathway - cell viability counter screen (AID 1159520; active means well fitted curve in the direction sought with a large enough effect in the repeat runs; an effect the other way counts as inactive or inconclusive; further: nearly all actives have a fitted effect of over 50% in size; further: potency means the concentration at half of the fitted maximal effect)
In short: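 Tet-on ROR gamma CHO cells were given compounds for 2 hr, then doxycycline hyclate at 1 uM final, and incubated 16 hr at 37 C. Viability was measured as ATP content by CellTiter-Glo luminescence.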

[6] = target: Nuclear receptor ROR-gamma (Homo sapiens) (UniProt P51449); assay: qHTS assay to identify small molecule antagonists of the retinoid-related orphan receptor gamma (ROR-gamma) signaling pathway (AID 1159521; active means well fitted curve in the direction sought with a large enough effect in the repeat runs; an effect the other way counts as inactive or inconclusive; further: nearly all actives have a fitted effect of over 50% in size; further: potency means the concentration at half of the fitted maximal effect)
In short: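 CHO cells expressing RORγ under a TET-on promoter, luciferase under RORE control. Dox 1 uM final, 16 h; compounds added 2 h prior. Luminescence decrease measured.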

[7] = qHTS assay to identify small molecule agonists of the AP-1 signaling pathway - cell viability counter screen (AID 1159525); further: nearly all actives have a fitted effect of over 55% in size; further: potency means the concentration at half of the fitted maximal effect
In short: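 AP-1-bla ME-180 cells in Opti-MEM with 0.5% dialyzed FBS, compound exposure 5 h at 37 C in 15-point titration. Viability read in the same wells as ATP content by CellTiter-Glo luminescence, normalised to tetra-n-octylammonium bromide and DMSO controls.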

[8] = qHTS assay to identify small molecule agonists of the AP-1 signaling pathway (AID 1159526); further: potency means the concentration at half of the fitted maximal effect
[9] = target: Retinoic acid receptor RXR-alpha (Homo sapiens) (UniProt P19793); assay: qHTS assay to identify small molecule agonists of the RXR signaling pathway (AID 1159527); further: nearly all actives have a fitted effect of over 35% in size; further: potency means the concentration at half of the fitted maximal effect
Sequence of Retinoic acid receptor RXR-alpha (Homo sapiens) (P19793 whole entry, looked up): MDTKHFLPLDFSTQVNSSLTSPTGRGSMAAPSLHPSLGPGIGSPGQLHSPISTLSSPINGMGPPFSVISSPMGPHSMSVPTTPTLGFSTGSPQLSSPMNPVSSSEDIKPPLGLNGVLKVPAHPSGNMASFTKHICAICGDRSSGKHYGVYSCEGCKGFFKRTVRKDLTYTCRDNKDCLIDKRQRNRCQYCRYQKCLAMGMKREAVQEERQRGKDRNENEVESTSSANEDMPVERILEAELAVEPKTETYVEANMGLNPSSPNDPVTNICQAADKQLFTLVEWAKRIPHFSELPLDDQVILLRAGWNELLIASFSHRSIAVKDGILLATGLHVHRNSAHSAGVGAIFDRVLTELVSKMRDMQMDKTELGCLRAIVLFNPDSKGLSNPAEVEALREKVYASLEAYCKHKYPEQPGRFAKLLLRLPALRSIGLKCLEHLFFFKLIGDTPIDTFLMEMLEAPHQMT
In short: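 Beta-lactamase reporter assay, agonist format. Engineered HEK 293T line, charcoal-stripped FBS at 2%, overnight (16 hr) exposure, fluorescence at 460 and 530 nm after 405 nm excitation.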

[10] = qHTS assay to identify small molecule agonists of the endoplasmic reticulum stress response signaling pathway (AID 1159516; active means well fitted activation curve with a large enough effect in the signal ratio in the repeat runs, not every such curve was filed as active; the % refers to the signal ratio)
In short: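 CellSensor ESRE-bla HeLa cells, 1,500 per well, plated overnight, then exposed to compounds for 5 hr at 37 C. Beta-lactamase reporter read with LiveBLAzer B/G FRET substrate after 2 hr at room temperature, 405 nm excitation, 460 and 530 nm emission.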

Compound | Potency [1] | Potency [2] | Potency [3] | Potency [4] | Potency [5] | Potency [6] | Potency [7] | Potency [8] | Potency [9] | Potency [10]
O=C(O)CCCCCCNC1c2ccccc2CCc2ccccc21 | inactive | inactive | inactive | inactive | inactive | inactive | inactive | 10.7 µM (active) | inactive | –
CCOP(=S)(OCC)SC(CCl)N1C(=O)c2ccccc2C1=O (centres undefined) | inactive | inactive | inactive | – | inactive | – | inactive | inactive | – | inactive
CC(Cc1ccc(OCC(=O)O)cc1)NCC(O)c1csc(C(F)(F)F)n1 (centres undefined) | inactive | inactive | inactive | inactive | inactive | inactive | inactive | inactive | – | –
COc1ccc2c3c1O[C@H]1[C@H](O)CC[C@H]4[C@@H](C2)N(C)CC[C@@]341 | inactive | inactive | inactive | – | – | inactive | inactive | inactive | inactive | inactive
[O]=[Cr](=[O])([OH])[O][Cr](=[O])(=[O])[OH] | 17.5 µM (active) and 21.8 µM (active) | 19.7 µM (active) and 21.8 µM (active) | 30.8 µM (active) | 22.1 µM (active) and 34.6 µM (active) | 5.5 µM (active) and 2.43 µM (active) | 4.9 µM (active) and 4.32 µM (active) | 24.8 µM (active) | inactive | – | –
CN(C)CCc1c[nH]c2ccccc12 | inactive | inactive | inactive | – | inactive | inactive | inactive | – | – | inactive
Nc1cc(Cl)ccc1Cl | inactive | inactive | inactive | inactive | inactive | inactive | inactive | inactive | inactive | –
S=C=Nc1ccccc1 | inactive | inactive | inactive | – | – | inactive | inactive | inactive | – | inactive
C[C@]12Cc3cn[nH]c3C[C@@H]1CC[C@@H]1[C@@H]2CC[C@@]2(C)[C@H]1CC[C@]2(C)O | 29.8 µM (active) | inactive | 23.9 µM (active) | – | inactive | 13.3 µM (active) | 23.9 µM (active) | – | – | inactive
Nc1ccccc1-c1ccccc1 | inactive | inactive | inactive | – | – | inactive | inactive | inactive | – | inactive
COC(=O)/C=C(\C)OP(=O)(OC)OC | inactive | inactive | inactive | inactive | inactive | inactive | inactive | inactive | inactive | –
COCCC#N | inactive | inactive | inactive | – | inactive | inactive | inactive | inactive | – | inactive
CCOP(=O)(OCC)Oc1cc(C)nc(C(C)C)n1 | inactive | inactive | inactive | inactive | inactive | inactive | inactive | inactive | inactive | –
CC(C)=CC1C(C(=O)OC(C#N)c2cccc(Oc3ccccc3)c2)C1(C)C (centres undefined) | inactive | – | inactive | inactive | inactive | inactive | inactive | inactive | – | –
Cc1c([N+](=O)[O-])c(C)c([N+](=O)[O-])c(C(C)(C)C)c1[N+](=O)[O-] | inactive | – | inactive | – | inactive | – | inactive | inactive | 12.3 µM (active) | inactive
CCCCC(CC)COC(=O)c1ccccc1C(=O)OCC(CC)CCCC (centres undefined) | inactive | – | inactive | – | inactive | – | inactive | inactive | – | inactive
O=[N+]([O-])C(Br)Br | inactive | inactive | inactive | 55 µM (active) | 21.7 µM (active) | inactive | inactive | inactive | inactive | –
O.O.O.O=C([O-])[C@H]([O-])[C@@H]([O-])C(=O)[O-].O=C([O-])[C@H]([O-])[C@@H]([O-])C(=O)[O-].[K+].[K+].[Sb+3].[Sb+3] | inactive | inactive | inactive | – | – | 1.94 µM (active) | – | – | – | inactive
O=C1C[C@@H]2OCC=C3CN4CC[C@]56c7ccccc7N1[C@H]5[C@H]2[C@H]3C[C@H]46 | inactive | inactive | inactive | inactive | inactive | inactive | inactive | inactive | – | –
CN=C=O | inactive | inactive | inactive | – | inactive | inactive | inactive | inactive | – | inactive
S=C=NCCc1ccccc1 | inactive | – | inactive | – | – | – | inactive | – | – | inactive
BrCC(Br)(Br)Br | inactive | inactive | inactive | inactive | 50.3 µM (active) | inactive | inactive | inactive | – | –
Cc1cc(C2CC2)nc(Nc2ccccc2)n1 | – | inactive | inactive | – | – | inactive | – | – | – | inactive
CC1CCCC1 | inactive | inactive | inactive | – | inactive | – | inactive | – | – | inactive

Compound | Potency [1] | Potency [2] | Potency [3] | Potency [4] | Potency [5] | Potency [6] | Potency [7] | Potency [8] | Potency [9] | Potency [10]
Brc1cccc(-c2ccccc2)c1 | inactive | – | inactive | inactive | inactive | inactive | inactive | inactive | – | –
CC(=O)[O-].CC(=O)[O-].[Co+2] | inactive | inactive | inactive | – | – | – | inactive | inactive | – | inactive
CSC1=N[C@@](C)(c2ccccc2)C(=O)N1Nc1ccccc1 | – | – | inactive | – | – | 10.9 µM (active) | inactive | inactive | inactive | inactive
Nc1nc(N)c(N)c(N)n1 | inactive | inactive | inactive | inactive | inactive | inactive | inactive | inactive | – | –
CCCCON=O | inactive | – | inactive | – | inactive | – | inactive | inactive | – | inactive
CN | inactive | inactive | inactive | – | inactive | – | inactive | inactive | – | inactive
CN/C(=N\[N+](=O)[O-])NCc1cnc(Cl)s1 | inactive | inactive | inactive | – | inactive | inactive | inactive | inactive | – | inactive
CN1CCc2cc3c(cc2C1O)OCO3 (centres undefined) | inactive | inactive | inactive | inactive | inactive | inactive | inactive | inactive | – | –
C=CC(=C)C | inactive | inactive | inactive | – | – | inactive | inactive | inactive | – | inactive
Cc1cnc2c(C(=O)O)c(Cl)ccc2c1 | inactive | inactive | inactive | – | inactive | – | inactive | inactive | – | inactive
CN1C2CCC(C)(C)C1CC(OC(=O)C(O)(c1cccs1)c1cccs1)C2 (centres undefined) | inactive | inactive | inactive | – | – | inactive | inactive | inactive | inactive | inactive
CCCCC/C=C\C/C=C\C/C=C\C/C=C\CCCC(=O)NCC(=O)O | inactive | – | inactive | – | inactive | inactive | – | – | inactive | inactive
CC(C)C(Nc1ccc(C(F)(F)F)cc1Cl)C(=O)OC(C#N)c1cccc(Oc2ccccc2)c1 (centres undefined) | inactive | inactive | inactive | inactive | – | inactive | inactive | – | inactive | –
ClC1=C(Cl)[C@]2(Cl)[C@H]3[C@H]([C@@H]4C=C[C@H]3C4)[C@@]1(Cl)C2(Cl)Cl | inactive and 54.9 µM (active) | inactive | 54.9 µM (active) | 21.8 µM (active) and 49 µM (active) | 61 µM (active) | 54.4 µM (active) | 38.9 µM (active) | – | – | –
O=C1C(Cl)=C(Cl)C(=O)C(Cl)=C1Cl | 12.3 µM (active) and 13.8 µM (active) | 17.4 µM (active) | 38.9 µM (active) | 54.8 µM (active) | – | – | inactive | – | – | –
N#CC(C#N)=NNc1cccc(Cl)c1 | 6.92 µM (active) | 8.71 µM (active) | inactive | inactive | – | – | inactive | – | – | –
[F][Sn]([c]1ccccc1)([c]1ccccc1)[c]1ccccc1 | 0.49 µM (active) | 0.692 µM (active) | 7.76 µM (active) | 5.49 µM (active) | 0.864 µM (active) | 0.273 µM (active) | 7.76 µM (active) | – | – | –
CCC[CH2][Sn]([CH2]CCC)([CH2]CCC)[O][Sn]([CH2]CCC)([CH2]CCC)[CH2]CCC | 0.603 µM (active) | 0.852 µM (active) | 0.24 µM (active) | 0.269 µM (active) | 0.336 µM (active) | – | 0.537 µM (active) | – | – | –
CC(=O)[O][Pb]([c]1ccccc1)([c]1ccccc1)[c]1ccccc1 | 1.55 µM (active) | 0.977 µM (active) | 0.871 µM (active) | 24.5 µM (active) | 0.77 µM (active) | 0.193 µM (active) | 15.5 µM (active) | – | – | –
O=S1OCC2C(CO1)C1(Cl)C(Cl)=C(Cl)C2(Cl)C1(Cl)Cl (centres undefined) | 38.9 µM (active) | inactive | 55 µM (active) | 55 µM (active) | 54.5 µM (active) | 43.3 µM (active) and 61.1 µM (active) | 38.9 µM (active) and 48.9 µM (active) | – | – | –
BrCCCBr | inactive | inactive | inactive | inactive | – | – | inactive | inactive | inactive | –
CCC[CH2][Sn]([CH2]CCC)([CH2]CCC)[CH2]CCC | 38.9 µM (active) | 49 µM (active) | 30.9 µM (active) | 21.9 µM (active) | 10.9 µM (active) | – | 21.9 µM (active) | – | – | –
CCOP(=O)(OCC)Oc1nc(Cl)c(Cl)cc1Cl | 4.34 µM (active) | – | inactive | inactive | inactive | 48.3 µM (active) | inactive | – | – | –
